Inconclusive results are not listed. A call without a number means that no potency is given here. Calls of active or inactive are those of the source. Calls come from the whole dose curve.
Columns and labels:
[1] = molecular target: Acetylcholinesterase (Homo sapiens) (UniProt P22303); test: Acetylcholinesterase (AChE) small molecule antagonists: colormetric cell-based qHTS assay (AID 1347395); note: nearly all actives have a fitted effect of over 30% in size; note: potency is the fitted concentration of half-maximal effect
Method in brief: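 Colorimetric readout: DTNB quantifies thiocholine from acetylthiocholine hydrolysed by endogenous AChE of SH-SY5Y cells (2,000/well, plated overnight). Compound pretreatment 30 min, substrate incubation 90 min, both 37 C.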

[2] = molecular target: Acetylcholinesterase (Homo sapiens) (UniProt P22303); test: Acetylcholinesterase (AChE) small molecule antagonists: enzyme-based qHTS assay (AID 1347397); details: Potency: AChE enzyme activity inhibition; outcome: AChE enzyme activity inhibition; note: nearly all actives have a fitted effect of over 55% in size; note: potency is the fitted concentration of half-maximal effect
Method in brief: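 Recombinant human AChE, dispensed at 50 mU/mL, was preincubated with Tox21 10K compounds or DMSO vehicle for 30 min at room temperature. DTNB plus acetylthiocholine was then added, and thiocholine was measured colorimetrically after a further 10 min.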

[3] = molecular target: Acetylcholinesterase (Homo sapiens) (UniProt P22303); test: Acetylcholinesterase (AChE) small molecule antagonists: fluorescence cell-based qHTS assay (AID 1347398); details: Potency: AChE activity; outcome: AChE activity; note: nearly all actives have a fitted effect of over 50% in size
Method in brief: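 Human SH-SY5Y cells were plated overnight at 37 C, exposed to compound for 30 min at 37 C, 5% CO2, then given acetylthiocholine plus Thiolite Green for 40 min at room temperature; thiocholine fluorescence (Ex/Em 490/520 nm) reports endogenous AChE activity.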

[4] = molecular target: Acetylcholinesterase (Homo sapiens) (UniProt P22303); test: Acetylcholinesterase (AChE) small molecule antagonists: enzyme-based qHTS assay with human liver microsomes (AID 1347399); details: Potency: qHTS inhibition; outcome: qHTS inhibition; note: nearly all actives have a fitted effect of over 60% in size
Method in brief: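 Recombinant human AChE (50 mU/mL in the enzyme mix) and human liver microsomes (0.25 mg/mL final) were preincubated with compound and NADPH (0.25 mg/mL final) for 30 min at 37 C. Acetylthiocholine/DTNB was then added; thiocholine was read colorimetrically after 10 min at room temperature.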

Sequence of Acetylcholinesterase (Homo sapiens) (P22303 whole entry, looked up): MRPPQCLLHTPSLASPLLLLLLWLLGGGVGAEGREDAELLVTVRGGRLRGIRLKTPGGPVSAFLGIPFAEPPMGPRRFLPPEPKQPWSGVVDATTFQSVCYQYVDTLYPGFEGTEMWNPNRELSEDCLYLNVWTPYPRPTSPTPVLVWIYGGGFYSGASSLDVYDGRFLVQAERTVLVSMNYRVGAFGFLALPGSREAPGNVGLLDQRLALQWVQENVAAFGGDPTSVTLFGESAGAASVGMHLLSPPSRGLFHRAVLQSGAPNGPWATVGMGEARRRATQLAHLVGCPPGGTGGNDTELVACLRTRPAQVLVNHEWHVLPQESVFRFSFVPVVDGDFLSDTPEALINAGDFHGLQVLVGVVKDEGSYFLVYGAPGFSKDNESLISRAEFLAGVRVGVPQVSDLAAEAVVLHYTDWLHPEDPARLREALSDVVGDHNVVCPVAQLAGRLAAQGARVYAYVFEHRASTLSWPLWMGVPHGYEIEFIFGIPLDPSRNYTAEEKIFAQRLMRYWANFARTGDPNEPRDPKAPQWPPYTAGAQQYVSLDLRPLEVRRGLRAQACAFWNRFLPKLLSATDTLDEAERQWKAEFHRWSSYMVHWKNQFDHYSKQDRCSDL

FC(F)(F)C(Cl)(Cl)Cl
Potency [1]: inactive
Potency [2]: inactive
Potency [3]: inactive

CCOc1cc(N)c(Cl)cc1C(=O)NCC1CN(Cc2ccc(F)cc2)CCO1 (configuration not stated)
Potency [1]: inactive
Potency [2]: inactive

CNCCCC1c2ccccc2C=Cc2ccccc21
outcome [1]: inactive
outcome [2]: inactive
outcome [3]: inactive

CN(C)CCOC(c1ccc(Cl)cc1)c1ccccn1 (configuration not stated)
Potency [1]: inactive

CN(C)C(=O)Nc1ccccc1
Potency [1]: inactive
Potency [2]: inactive
Potency [3]: inactive

Cc1ccc(C2OC[C@@H]3OC(c4ccc(C)cc4)O[C@H]([C@H](O)CO)[C@@H]3O2)cc1 (some centres not stated)
Potency [1]: inactive
Potency [2]: inactive
Potency [3]: inactive

CC1=NN(c2ccc(S(=O)(=O)O)cc2)C(=O)C1N=Nc1ccccc1 (configuration not stated)
Potency [1]: inactive
Potency [2]: inactive
Potency [3]: inactive

CCCCN1C(=O)[C@@H]([C@H](O)C2CCCCC2)NC(=O)C12CCN(Cc1ccc(Oc3ccc(C(=O)O)cc3)cc1)CC2
Potency [1]: inactive
Potency [2]: inactive
Potency [3]: inactive

CCCCCCOc1ccc(N)cc1
Potency [1]: inactive
Potency [2]: inactive
Potency [3]: inactive

CCOC(=N)CC(=O)OCC
Potency [1]: inactive
Potency [2]: inactive
Potency [3]: inactive

Fc1ccc(C(c2ccc(F)cc2)N2CCN(C/C=C/c3ccccc3)CC2)cc1
Potency [1]: inactive
Potency [2]: inactive
Potency [3]: inactive

CN(C)CCN1C(=O)c2ccccc2N(C)c2ccccc21
Potency [1]: inactive
Potency [2]: inactive

O=C(Nc1ccc(Cl)cc1)Nc1ccc(Cl)c(C(F)(F)F)c1
Potency [1]: inactive
Potency [2]: inactive
Potency [3]: inactive

CC(NC(CCc1ccccc1)C(=O)O)C(=O)N1C(=O)N(C)CC1C(=O)O (configuration not stated)
Potency [1]: inactive
Potency [2]: inactive
Potency [3]: inactive

CC(C)=CCC[C@H](C)CCO
Potency [1]: inactive
Potency [2]: inactive
Potency [3]: inactive

COc1ccc(COC=O)cc1
Potency [1]: inactive
Potency [2]: inactive
Potency [3]: inactive

N#CCCCC(C#N)CCC#N (configuration not stated)
Potency [1]: inactive
Potency [2]: inactive
Potency [3]: inactive

COC(=O)CCSCCC(=O)OC
Potency [1]: inactive
Potency [2]: inactive

C[C@@H](O)[C@H](N)C(=O)O
activity, negative = inhibition [1]: 2.29% [at 23.6 µM] (inactive)
activity change, negative = inhibition [2]: 0.985% [at 23.6 µM] (inactive)
activity change, negative = inhibition [3]: 4.69% [at 23.8 µM] (inactive)

CCCCCCCC/C=C/CCCOC(C)=O
Potency [1]: inactive
Potency [2]: inactive
Potency [3]: inactive

CCCCOC(=O)/C=C\C(=O)OCCCC
Potency [1]: inactive
Potency [2]: inactive
Potency [3]: inactive

Nc1nc(=O)n([C@@H]2O[C@H](CO)[C@@H](O)[C@@H]2F)cc1I
Potency [1]: inactive
Potency [2]: inactive
Potency [3]: inactive

CCCCCCCCCCCCCC(=O)OCC(O)CO (configuration not stated)
Potency [1]: inactive
Potency [2]: inactive
Potency [3]: inactive

Cc1cn[nH]c1
Potency [1]: inactive
Potency [2]: inactive
Potency [3]: inactive

CCN(CC)CCOc1ccccc1C(=O)CCc1ccccc1
Potency [1]: inactive
Potency [2]: inactive

Clc1ccc(C(Cn2ccnc2)OCc2c(Cl)cccc2Cl)c(Cl)c1 (configuration not stated)
Potency [1]: inactive

Cc1ccc(C(C)OC(=O)C2(C)CCC(C(=O)O)C2(C)C)cc1 (configuration not stated)
Potency [1]: inactive
Potency [2]: inactive
Potency [3]: inactive

COc1cc(-c2nc(NC(=O)c3cc4cc(C)cc(C)c4n3CC(=O)O)sc2CCC2CCCCC2)c(OC)cc1Cl
Potency [1]: inactive
Potency [2]: inactive
Potency [3]: inactive

Cc1ccc(Cl)c(OCC(O)CNC(C)(C)C)c1 (configuration not stated)
Potency [1]: inactive
Potency [2]: inactive
Potency [3]: inactive

N=C(N)S(=O)O
Potency [1]: inactive
Potency [2]: inactive
Potency [3]: inactive

C[n+]1cc2c3c(ccc2c2ccc4cc5c(cc4c21)OCO5)OCO3
Potency [1]: 10.7 µM (active)
Potency [2]: 16.9 µM (active)

O=S(=O)(O)c1ccc(N=Nc2c(O)ccc3ccccc23)cc1
Potency [1]: inactive
Potency [2]: inactive

COC(=O)c1cc(Cl)ccc1OC
Potency [1]: inactive
Potency [2]: inactive
Potency [3]: inactive

CC(C)(C)C1CCC(=O)CC1
Potency [1]: inactive
Potency [2]: inactive
Potency [3]: inactive

O=C(O)c1c2ccccc2cc2ccccc12
Potency [1]: inactive
Potency [2]: inactive
Potency [3]: inactive

CC[C@H](C)[C@H](N)C(=O)O
Potency [1]: inactive
Potency [2]: inactive

Cc1ccco1
Potency [1]: inactive
Potency [2]: inactive
Potency [3]: inactive

CCCCOCCOC(=O)COc1nc(Cl)c(Cl)cc1Cl
Potency [1]: inactive
Potency [2]: inactive
Potency [3]: inactive

O=C(CCCl)NCCc1ccccc1
Potency [1]: inactive
Potency [2]: inactive
Potency [3]: inactive

CC(C)CCCO
Potency [1]: inactive
Potency [2]: inactive
Potency [3]: inactive
Potency [4]: inactive

NC(Cc1ccc(Cl)cc1)C(=O)O (configuration not stated)
activity, negative = inhibition [1]: 1.17% [at 0.435 µM] (inactive)
activity change, negative = inhibition [2]: 0.0464% [at 0.435 µM] (inactive)
activity change, negative = inhibition [3]: 9.18% [at 0.439 µM] (inactive)

O=C1CCCN1C1CCCCC1
Potency [1]: inactive
Potency [2]: inactive
Potency [3]: inactive

O=C1OC(=O)C2CCCCC12 (configuration not stated)
Potency [1]: inactive
Potency [2]: inactive
Potency [3]: inactive

CCCCCCC1(C)CCC(=O)O1 (configuration not stated)
Potency [1]: inactive
Potency [2]: inactive
Potency [3]: inactive
Potency [4]: inactive

CCN(CC)C(=O)/C(C#N)=C/c1cc(O)c(O)c([N+](=O)[O-])c1
Potency [1]: inactive
Potency [2]: inactive
Potency [3]: inactive
Potency [4]: inactive

Reference: PubChem BioAssay (Tox21)
